Data on five molecules can be found in PubChem BioAssay AID651548 (Broad Institute, 2012).

In all, about 57,000 compounds went through this assay and about 200 (0.35%) were called active.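 The calls were made as follows: active = mean inhibition of replicates at least 50% and every single replicate also reaching 50%; inconclusive = mean inhibition at least 50% but some replicate falls below 50%; inactive = mean inhibition under 50%.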 Only a selection was taken, and actives are over-represented in it overall.

Chain of Histone-lysine N-methyltransferase EZH2 (Homo sapiens) (Q15910 whole entry, looked up): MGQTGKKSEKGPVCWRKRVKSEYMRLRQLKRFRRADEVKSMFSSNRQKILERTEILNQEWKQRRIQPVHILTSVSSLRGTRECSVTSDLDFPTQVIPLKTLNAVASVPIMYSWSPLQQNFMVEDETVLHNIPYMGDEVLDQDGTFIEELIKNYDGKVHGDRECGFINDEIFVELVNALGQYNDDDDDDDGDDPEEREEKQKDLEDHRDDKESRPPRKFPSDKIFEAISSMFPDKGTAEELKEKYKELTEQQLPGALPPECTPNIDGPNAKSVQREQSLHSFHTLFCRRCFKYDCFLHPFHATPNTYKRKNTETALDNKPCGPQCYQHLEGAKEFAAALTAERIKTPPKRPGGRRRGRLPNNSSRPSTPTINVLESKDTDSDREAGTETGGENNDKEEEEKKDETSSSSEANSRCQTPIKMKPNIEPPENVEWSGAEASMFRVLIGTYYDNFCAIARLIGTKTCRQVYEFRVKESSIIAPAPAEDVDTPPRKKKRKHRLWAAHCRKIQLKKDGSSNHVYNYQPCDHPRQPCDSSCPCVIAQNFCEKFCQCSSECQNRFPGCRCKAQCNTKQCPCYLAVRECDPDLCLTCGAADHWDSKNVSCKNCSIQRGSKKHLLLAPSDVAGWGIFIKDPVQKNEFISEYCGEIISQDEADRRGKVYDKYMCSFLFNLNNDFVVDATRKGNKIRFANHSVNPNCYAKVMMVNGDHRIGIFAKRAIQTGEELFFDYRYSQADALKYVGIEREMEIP

The assay addresses Histone-lysine N-methyltransferase EZH2 (Homo sapiens) (UniProt Q15910). Put plainly: inhibition of PRC2 H3K27 methylation – biochemical, DELFIA time-resolved fluorescence, single point, primary screen (AID 651548).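 Also: dimethyl H3K27 on biotinylated H3 21-44 peptide detected by antibody; plate controls were median neutral control wells for no effect and median positive control wells for full effect.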 The following applies: DELFIA TRF, 1 h, at 12.5 µM, active compounds read high.
Turning to `C[C@@H]1O[C@@H](O[C@@H]2C=C3CC[C@@H]4C(C[C@@H](O)[C@]5(C)[C@@H](c6ccc(=O)oc6)CC[C@]45O)[C@@]3(C)CC2)[C@H](O)[C@H](O)[C@H]1O[C@@H]1O[C@H](CO)[C@@H](O)[C@H](O)[C@H]1O` (stereo not given in full), the inhibition was 75.9% (active).

Take `CC(C)(Cc1c[nH]c2ccc(Cl)cc12)NCCOc1ccccc1OCC1CC1`: the inhibition is 3.93% (inactive). With `CCCCCCCCCCCCCC(=O)O[C@@H]1[C@@H](C)[C@@]2(O)[C@@H](C=C(CO)C[C@]3(O)C(=O)C(C)=C[C@@H]23)[C@@H]2C(C)(C)[C@]12OC(C)=O` the figure was -10.7% (inactive). As to `c1ccc2c(c1)[I+]c1ccccc1-2`, the inhibition was -3.64% (inactive).

On to `c1ccc(CCCCN2CCC(c3ccccc3)CC2)cc1`, for which the inhibition was 11.8% (inactive).
